Measured values from PubChem BioAssay (NCATS).
Unmarked numbers belong to inactive results. The rule behind the calls is not given here.

test system: HIV-1 nucleocapsid protein NCp7 (binding to TG oligonucleotide); assay: HIV Nucleocapsid (AID 346); details: HIV-1 NC / fluorescein-TGTGTGTG probe, fluorescence polarization;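 note: potency is for inhibitors that block NC binding and lower polarization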
Method: NCGC Assay Overview: HIV-1 nucleocapsid protein (HIV-1 NC) is a small (6.5 kDa) basic zinc-finger protein which participates in packaging of viral genomic RNA. The spacing and metal-chelating residues (3 Cys, 1 His) of the Cys-X2-Cys-X4-His-X4-Cys Zn fingers are conserved among all known retroviruses (J. Med. Chem. 1998, 41, 1371-1381). HIV-1 NC was assayed for its binding to the consensus sequence single-stranded 5'-TGTGTGTG. […] High salt was included to increase the stringency of binding and inhibitor screen. Reducing agents and zinc were present to stabilize the nucleocapsid zinc-finger protein.
NCGC Assay Protocol Summary: Buffer. Hepes pH 7.5, 250mM NaCl, 1uM ZnCl2. 0.004% polyethylene glycol 20000. TCEP (100 uM) and 2-Mercaptoethanol (5 mM), added fresh the day of the experiment. Reagents/Controls. 10 nM TG4xF only in columns 3 and 4 as negative control. 10 nM TG4xF/100 nM HIV-1 NC in columns 1, 2, 5-48. Titration of control compound NSC-13778 (from 20 mM, then 1:2) pin-transferred to column 2. Assay Steps. Two uL of reagents were dispensed to 1536-well Kalypsys black plates. The plates were centrifuged for 1 min at 1000 rpm. Compounds and controls (20 nL) were transferred via Kalypsys PinTool. The plates were incubated for 1 hr at room temperature, and then read on ViewLux (Perkin-Elmer). High-throughput CCD imager using fluorescein polarization filter set and 45 seconds exposure time.
Potency is the fitted concentration of half-maximal effect.

Compound	Potency [µM]
O=c1c(-c2cc(F)cc(F)c2)nc2cnc(N3CCNCC3)nc2n1Cc1ccc(F)cc1	> 20
COc1ccccc1CN1CCC2(CC1)CCN(C(=O)c1cc(C(F)(F)F)cc(C(F)(F)F)c1)CC2	> 20
COc1ccc(C(=O)N2CCC3(CCCN(C(=O)Nc4cccc(F)c4)C3)CC2)cc1	> 20
COc1cccc(Cn2c(=O)c(-c3cc(F)cc(F)c3)nc3cnc(N4CCN(C)CC4)nc32)c1	> 20
CN(C)c1nc(-c2ccoc2)nc2ccccc12	> 20
O=S(=O)(c1ccccc1)N1CCC2(CCCN(c3ccccc3)C2)CC1	> 20
COc1ncc2nc(-c3cn(C)c4ccccc34)c(=O)n(-c3ccccc3)c2n1	> 20
O=C(c1ccncc1)N1CCC[C@@]2(CCN(C(c3ccccc3)c3ccccc3)C2)C1	> 20
Cc1nc2cnc(N3CCNCC3)nc2n(C2CC2)c1=O	> 20
COc1ccc2[nH]cc(CCNc3ncnc4ccc(-c5ccccc5OC)cc34)c2c1	> 20
Cc1cnc(CNc2ccnc(-c3cccnc3)n2)cn1	> 20
COc1ccccc1-c1nc(NCc2ccccc2)c2ccccc2n1	> 20
Cc1nc2cncnc2n(C2CC2)c1=O	> 20
COc1cccc(Cn2c(=O)c(-c3cccs3)nc3cnc(OC)nc32)c1	> 20
Cc1noc(C)c1C(=O)N1CCC[C@@]2(CCN(Cc3nccs3)C2)C1	> 20
COc1ccc2[nH]cc(CCNc3ncncc3-c3c(C)noc3C)c2c1	> 20
COc1ccc(-n2c(=O)cnc3cnc(OC)nc32)cc1	> 20
COc1ccc(C(=O)N2CCC3(CCCN(c4ccncc4)C3)CC2)cc1	> 20
Cc1noc(C)c1C(=O)N1CCC2(CC1)CCN(c1cccc(-c3ccccc3)c1)CC2	> 20
CN(C)c1ccc(-c2nc(NCCN3CCOCC3)c3ccccc3n2)cc1	> 20

Compound	Potency [µM]
COc1ccccc1CNc1cc(-c2c(C)noc2C)ncn1	> 20
CC(=O)N1CCC2(CCCN(c3ccccn3)C2)CC1	> 20
Cc1nc2cnc(OCc3ccccc3)nc2n(CCC#N)c1=O	> 20
O=c1c(-c2ccc(F)cc2)nc2cnc(Oc3cccc(Cl)c3)nc2n1C[C@H]1CCCO1	> 20
COc1ccccc1-c1nccc(NC2CCNCC2)n1	> 20
COc1ncc2nc(C)c(=O)n(C[C@H]3CCCO3)c2n1	> 20
COc1ccccc1-c1ccc2ncnc(NCc3cnc(C)cn3)c2c1	> 20
O=C(c1cnccn1)N1CCC2(CCCN(Cc3ccccc3)C2)CC1	> 20
O=C(c1cnccn1)N1CCC2(CC1)CCN(c1cccc(-c3ccccc3)c1)CC2	> 20
CC(=O)NCCNc1ncncc1-c1ccccc1C	> 20
O=C(c1cnccn1)N1CCC2(CCN(Cc3ccccc3)CC2)CC1	> 20
COc1cccc(Cn2c(=O)c(C)nc3cnc(N4CCN(C)CC4)nc32)c1	> 20
O=C(c1cccc(F)c1)N1CCC[C@@]2(CCN(C(c3ccccc3)c3ccccc3)C2)C1	> 20
O=c1c(-c2ccc(F)cc2)nc2cnc(Oc3ccccc3)nc2n1C[C@H]1CCCO1	> 20
N#Cc1ccc(CN2CC[C@@]3(CCCN(C(=O)c4cc(C(F)(F)F)cc(C(F)(F)F)c4)C3)C2)cc1	> 20
COc1cccc(Nc2ncc3nc(C)c(=O)n(CCc4ccccc4)c3n2)c1	> 20
COCCn1c(=O)c(-c2ccc(OC)cc2)nc2cnc(Oc3ccccc3)nc21	> 20
Cc1cccc(CNc2ncnc3ccc(-c4ccoc4)cc23)c1	> 20
COc1ccc(C(=O)N2CCC3(CCCN(c4ccccc4)C3)CC2)cc1	> 20
COCCn1c(=O)c(CCc2ccccc2)nc2cnc(OCc3ccccc3)nc21	> 20
